Only some compounds are listed: those with a hit (about 2.6% of all), similar ones and a draw of the others.
pPAFAH inh: inhibitors of human plasma PAF acetylhydrolase (pPAFAH) | actives 1.5% (n = 330,000) | Q13093 | AID 463082 | inhibition, % at 3.39 µM | recombinant pPAFAH, FP-rhodamine probe fluorescence polarization;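 active means inhibition above the mean inhibition across the screen plus 3 SD, cut at about 25% in these data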;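 further: inhibitors block binding of the rhodamine activity-based probe so polarization drops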
Target sequence (Q13093 whole entry, looked up): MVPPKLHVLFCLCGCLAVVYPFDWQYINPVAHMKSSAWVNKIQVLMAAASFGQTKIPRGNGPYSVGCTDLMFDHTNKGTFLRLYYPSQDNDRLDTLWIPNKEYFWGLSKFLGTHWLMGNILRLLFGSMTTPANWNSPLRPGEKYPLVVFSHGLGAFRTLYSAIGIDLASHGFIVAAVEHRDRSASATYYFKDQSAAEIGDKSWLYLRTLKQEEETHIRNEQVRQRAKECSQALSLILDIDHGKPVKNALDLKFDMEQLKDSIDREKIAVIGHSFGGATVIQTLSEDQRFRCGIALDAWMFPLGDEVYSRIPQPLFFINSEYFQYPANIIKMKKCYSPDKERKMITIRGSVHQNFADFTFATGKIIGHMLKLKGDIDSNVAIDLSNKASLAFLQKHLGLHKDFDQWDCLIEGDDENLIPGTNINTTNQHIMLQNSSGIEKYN
PAFAH1B2 FP inh: blocks human PAF acetylhydrolase 1b catalytic subunit 2. actives 1.2% (n = 340,000). inhibition, % at 3.39 µM. AID 492953. recombinant PAFAH1B2, FP-rhodamine activity probe, fluorescence polarization;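 active means inhibition above the mean of all tested compounds plus 3 SD, cut at about 24% in these data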
PKA-R1A activ: activators of PKA-R1A complex. AID 504707. actives 0.083% (n = 340,000). PKA-R1A dissociation, Cy5-IP20 fluorescence polarization; scaled: DMSO 0%, 113 µM cGMP 100%. activation, % at 11.4 µM;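 active means percent activation above the mean of all tested compounds plus 3 SD, cut at about 19% in these data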;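 further: higher means more PKAc released from R1A so a rise in polarization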
PKA-R2B act: activates the human PKA-R2B holoenzyme complex. activation, % at 11.4 µM. P22694+P31323. PKA-R2B holoenzyme dissociation, Cy5-IP20 fluorescence polarization; R2B truncated from residue 108, S112A mutant; 0% DMSO only, 100% 113 µM cGMP. AID 504700. actives 0.079% (n = 340,000);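 active means activation above a cutoff set at the mean over all compounds plus 3 SD, cut at about 18% in these data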;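 further: higher means more holoenzyme dissociation and a rise in polarization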
PAFAH2 FP inh: inhibitors of human PAFAH2; inhibition, % at 3.39 µM; recombinant PAFAH2, FP-rhodamine activity probe, fluorescence polarization; AID 492956; actives 0.99% (n = 340,000); Q99487;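 active means inhibition above the mean over all tested compounds plus 3 SD, cut at about 30% in these data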;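 further: inhibitors block probe labeling of enzyme so polarization drops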
PAFAH1B3 FP inh: blocks human PAF acetylhydrolase 1B catalytic subunit 3; Q15102; recombinant PAFAH1B3, FP-rhodamine probe, fluorescence polarization; inhibition, % at 3.39 µM; actives 0.28% (n = 340,000); AID 492972;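 active means inhibition above the screen-wide average of all tested compounds plus 3 SD, cut at about 25% in these data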
Numbers stand for hits; . = inactive; / = no result shown.

SMILES	pPAFAH inh	PAFAH1B2 FP inh	PKA-R1A activ	PKA-R2B act	PAFAH2 FP inh	PAFAH1B3 FP inh
C[C@H](CO)N1C[C@H](C)[C@@H](CN(C)C(=O)Nc2ccc(C(F)(F)F)cc2)Oc2c(NC(=O)Nc3ccc4c(c3)OCO4)cccc2C1=O	.	61	.	.	.	.
COc1ccc(CC(=O)N/N=C(\C)CC(=O)Nc2ccc(N(C)C)cc2)cc1	.	.	.	.	.	.
O=c1[nH]c(NCCO)nc2c1C1(CCCC1)Cc1ccccc1-2	.	34	.	.	.	.
Oc1ccc2ccccc2c1/C=N/Nc1ccccc1	.	.	.	.	.	.
COc1ccc(CN(C)C[C@@H]2OCc3cnnn3CCCC(=O)N([C@@H](C)CO)C[C@H]2C)cc1	/	/	.	.	/	/
Cc1ccccc1N=Cc1cc2c(cc1O)OC(N)=C(C#N)C2c1ccccc1 (stereo not drawn)	26	.	.	.	.	.
Cc1cc(C)c2c(c1)C1C=CCC1C(c1ccc(S(=O)(=O)N3CCOCC3)cc1)N2 (stereo not drawn)	.	.	.	.	.	.
O=C(CSc1nnc(Nc2ccccc2F)s1)NC(=O)CN1CCCC1=O	.	.	.	.	.	.
O=C(COC(=O)c1c[nH]c2ccccc12)NC1CCCCC1	28	.	.	.	83	.
CCCCC(=O)Nc1nnc(CCc2ccccc2)s1	.	.	.	.	.	.
COc1ccc(C)cc1NC(C)C(=O)NC(=O)NC1CCCCC1 (stereo not drawn)	.	.	.	.	.	.
C[C@H](NC(=O)OCc1ccccc1)C(=O)N[C@@H](Cc1c[nH]c2ccccc12)C(=O)O	.	25.5	.	.	.	.
C/C=C/C(=O)OCC(=O)Nc1cccc(S(=O)(=O)NC2=NCCCCC2)c1	.	.	.	.	.	.
O=S(=O)(c1ccc(Br)cc1)N1CCn2c(nc3ccccc32)C1	.	29	.	.	.	.
Cc1ccc(S(=O)(=O)N2CCC(=O)N(CCOCc3ccc(Cl)cc3)CC2)cc1	31.7	.	.	.	.	.
CCOCCc1nnc(NC(=O)C2CC(=O)N(CCc3ccc(F)cc3)C2)s1 (stereo not drawn)	.	.	.	.	.	.
COc1cc(CNc2ccc(N3CCCC3)cc2)ccc1OCc1ccccc1	29	.	.	.	.	.
N/C(=N\OC(=O)CCC1CCCC1)c1ccc([N+](=O)[O-])cc1	.	29	.	.	.	.
CCOC(=O)C1Nc2ccccc2C2C(O)C(O)CC12 (stereo not drawn)	.	.	.	.	.	37.7
Cc1cccc(N2Cc3ccc(Br)cc3C2)c1	.	.	.	.	.	.
O=C(c1cc(COc2ccc(F)cc2Cl)on1)N1CCN(C2CCCC2)CC1	26.0	.	.	.	.	.
Cc1cc(OCc2cc(C(=O)N(Cc3nccn3C)C(C)C)no2)cc(C)c1Cl	.	.	.	.	.	.
O=[N+]([O-])c1cc(-c2csc(NCCc3nc4cc(C(F)(F)F)ccc4n3CCCO)n2)ccc1Cl	.	32	.	.	.	.
CCOC(=O)C1=C(c2ccccc2)N=c2s/c(=C\c3ccco3)c(=O)n2C1c1cccs1 (stereo not drawn)	29	.	.	.	.	.
Cc1cc(C(=O)Nc2c(C)nn(Cc3ccccc3Cl)c2C)no1	26	.	.	.	.	.
SMILES	pPAFAH inh	PAFAH1B2 FP inh	PKA-R1A activ	PKA-R2B act	PAFAH2 FP inh	PAFAH1B3 FP inh
O=C(COC(=O)Cc1ccc(Br)cc1)NC1CCCCCC1	27	27	.	.	.	.
COc1ccccc1C/C(N)=N/O	.	.	.	.	.	.
CCC(C)(C)C1CCC2(CC1)NC(=O)N(CC(=O)N1CCN(C(=O)c3ccco3)CC1)C2=O (stereo not drawn)	.	24.7	.	.	.	.
O=C(NN1C(=O)/C(=C/c2cccnc2)SC1=S)C(c1ccccc1)c1ccccc1	.	26.6	.	.	.	.
CCOc1ncccc1C(=O)Nc1ccc2nc(C)sc2c1	.	.	.	.	.	.
COc1cc(OC)c(C(=O)OCC(=O)Nc2cccc(S(=O)(=O)NC3=NCCCCC3)c2)cc1OC	/	.	.	.	.	.
